From PubChem BioAssay (NCATS) come the findings set out here.

A short description of experiment [1]: NS1 protein of Zika virus - qHTS assay to identify small molecule inhibitors in human HEK 293 cells (AID 1347053). Also: series mostly up to about 46 µM; nearly all actives have a fitted effect of over 55% in size. In a few lines:
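Inhibition of NS1 expression was scored in HEK 293 cells given compound 1 h ahead of MR766 virus (MOI = 0.5). Following 24 h at 37 C, two anti-NS1 antibodies generated a TR-FRET signal, scaled between uninfected and infected controls.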
For orientation: qHTS replaces the single test concentration by a dilution series.

Experiment [2] can be described thus: qHTS of pediatric cancer cell lines to identify multiple opportunities for drug repurposing: Primary screen for TC32 cells (AID 1347089). Also: nearly all actives have a fitted effect of over 60% in size. In a few lines: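 In the primary qHTS, MIPE compounds were tested at 11 concentrations (0.78 nM to 46 µM) and NPC compounds at 8 (0.59 nM to 46 µM) on TC32 cells for 48 h. CellTiter-Glo luminescence gave viability.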
The nature of experiment [3]: qHTS of pediatric cancer cell lines to identify multiple opportunities for drug repurposing: Primary screen for DAOY cells (AID 1347090). Also: nearly all actives have a fitted effect of over 55% in size. Also: potency is read from the fitted curve at half-maximal effect. The method, boiled down: (§1)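 Cell viability, CellTiter-Glo luminescence; 500-1,000 cells/well, 8- or 11-point titration, 48 h compound exposure at 37 degrees C, 5% CO2. Controls: DMSO neutral, bortezomib 2.3 µM final as positive.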
A short description of experiment [4]: qHTS of pediatric cancer cell lines to identify multiple opportunities for drug repurposing: Primary screen for SJ-GBM2 cells (AID 1347091). Also: potency is read from the fitted curve at half-maximal effect. In a few lines:
as §1

The nature of experiment [5]: qHTS of pediatric cancer cell lines to identify multiple opportunities for drug repurposing: Primary screen for A673 cells (AID 1347092). Also: nearly all actives have a fitted effect of over 45% in size. Also: potency is read from the fitted curve at half-maximal effect. The method, boiled down: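 48 h compound exposure, A673, 500-1,000 cells/well, 37 degrees C/5% CO2. MIPE: 11-point, 0.78 nM-46 µM; NPC: 8-point, 0.59 nM-46 µM (final). Readout CellTiter-Glo luminescence after 15 min RT.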
Experiment [6] in a line: qHTS of pediatric cancer cell lines to identify multiple opportunities for drug repurposing: Primary screen for SK-N-MC cells (AID 1347093). Also: potency is read from the fitted curve at half-maximal effect. In a few lines:
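Metabolically active cells were quantified by ATP-dependent luminescence (CellTiter-Glo, 15 min at room temperature) following 48 h treatment. Cells had been plated at 500-1,000 per well and settled for 5 h beforehand.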

A short description of experiment [7]: qHTS of pediatric cancer cell lines to identify multiple opportunities for drug repurposing: Primary screen for BT-37 cells (AID 1347094). Also: potency is read from the fitted curve at half-maximal effect. The method, boiled down:
(§2)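 Phenotypic viability qHTS, 48 h compound exposure, CellTiter-Glo luminescence read-out; multi-concentration dosing so that potency and efficacy derive directly from the primary screen's curves.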

The nature of experiment [8]: qHTS of pediatric cancer cell lines to identify multiple opportunities for drug repurposing: Primary screen for NB-EBc1 cells (AID 1347095). Also: potency is read from the fitted curve at half-maximal effect. The method, boiled down: as §2
A short description of experiment [9]: qHTS of pediatric cancer cell lines to identify multiple opportunities for drug repurposing: Primary screen for U-2 OS cells (AID 1347096). Also: nearly all actives have a fitted effect of over 50% in size. Also: potency is read from the fitted curve at half-maximal effect. The method, boiled down: (§3)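 Cells (500-1,000/well) rested 5 h, then received compounds for 48 h; metabolically active cells were measured by CellTiter-Glo luminescence. Final concentrations spanned up to 46 µM (MIPE, 11-point) or 0.59 nM-46 µM (NPC, 8-point) in primary screens, 11-point in follow-ups.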

Experiment [10] is described as follows: qHTS of pediatric cancer cell lines to identify multiple opportunities for drug repurposing: Primary screen for Saos-2 cells (AID 1347097). Also: nearly all actives have a fitted effect of over 40% in size. Also: potency is read from the fitted curve at half-maximal effect. The method, boiled down:
as §2

Experiment [11] can be described thus: qHTS of pediatric cancer cell lines to identify multiple opportunities for drug repurposing: Primary screen for SK-N-SH cells (AID 1347098). Also: nearly all actives have a fitted effect of over 65% in size. Also: potency is read from the fitted curve at half-maximal effect. The method, boiled down: as §3
Experiment [12] is described as follows: qHTS of pediatric cancer cell lines to identify multiple opportunities for drug repurposing: Primary screen for LAN-5 cells (AID 1347100). Also: potency is read from the fitted curve at half-maximal effect. The method, boiled down:
as §3

Experiment [13] deals with T1, Tyrosine-protein phosphatase non-receptor type substrate 1 (Homo sapiens) + Leukocyte surface antigen CD47 (Homo sapiens) (UniProt P78324+Q08722). Description: CD47-SIRPalpha protein protein interaction - LANCE assay qHTS validation (AID 1347057; active = well fitted curve in the direction sought with a large enough effect in the signal ratio, with a control signal flat, not every such curve was filed as active; the % refers to the signal ratio; also: series mostly up to about 38 µM). The method, boiled down:
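First, His-tagged CD47 and Eu-labelled anti-His antibody met the compound for 30 min; next, site-specifically biotinylated SIRPalpha was added for 30 min; finally streptavidin-APC was added before reading the TR-FRET ratio.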

The target in experiment [14] is T1, Tyrosine-protein phosphatase non-receptor type substrate 1 (Homo sapiens) + Leukocyte surface antigen CD47 (Homo sapiens). Put plainly: CD47-SIRPalpha protein protein interaction - HTRF assay qHTS validation (AID 1347058; active = well fitted curve in the direction sought with a large enough effect in the signal ratio, not every such curve was filed as active; the % refers to the signal ratio;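 also: recombinant soluble extracellular CD47 with His tag and biotinylated SIRPalpha domains; series mostly up to about 38 µM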). The method, boiled down: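 TR-FRET read (Ch1/Ch2 ratio) of soluble extracellular CD47 and Avi-biotinylated SIRPalpha domains in PBS pH 7.4 with 0.05% IGEPAL; 7-point compound titration. Sequential 30 min room-temperature steps; non-biotinylated SIRPalpha as control inhibitor.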
A general note: TR-FRET usually uses a lanthanide donor and a delayed reading to cut background.

Experiment [15] shares this target. Description: CD47-SIRPalpha protein protein interaction - Alpha assay qHTS validation (AID 1347059).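 Also: bead proximity luminescence from CD47 binding SIRPalpha after compound preincubation with SIRPalpha.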 In a few lines: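 Binding is measured by AlphaScreen proximity: Ni-NTA acceptor beads capture His-CD47, streptavidin donor beads capture biotin-SIRPalpha. Each of three additions (SIRPalpha with compound, CD47, beads) incubates 30 min at room temperature protected from light.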

Experiment [16] deals with Parathyroid hormone/parathyroid hormone-related peptide receptor (Homo sapiens) (UniProt Q03431). Put plainly: qHTS for PTHR1 Agonists: Optimization Screen against the NCGC LOPAC library (AID 1347079).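 Also: GloSensor cAMP luminescence in HEK-293 GP2 cells expressing human PTHR1 with IBMX.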 The method, boiled down:
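Compounds were tested across a qHTS titration. PTHR1-expressing GP2 cells report cAMP rises via GloSensor luminescence after 1 hr compound exposure at 37C with IBMX present.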

Experiment [17] in a line: qHTS of pediatric cancer cell lines to identify multiple opportunities for drug repurposing: Primary screen for BT-12 cells (AID 1347101). Also: nearly all actives have a fitted effect of over 25% in size. In a few lines: as §3
For experiment [18], the target named is Atrial natriuretic peptide receptor 1 (Homo sapiens) (UniProt P16066). Put plainly: Natriuretic polypeptide receptor (hNpr1) antagonism - Pilot screen (AID 1347049; calls by dose curve;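 also: agonist-evoked cGMP luminescence read 20 min after hNppA addition; series mostly up to about 58 µM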). The method, boiled down: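 Readout is cGMP-driven firefly luciferase luminescence in HEK293 cells carrying hNpr1 and a PDE5-domain GloSensor, read before and 20 min after 0.1 nM hNppA stimulation. Cells had 2% substrate reagent for 2 h and test compound for 30 min.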

Experiment [19] concerns the target Atrial natriuretic peptide receptor 2 (Homo sapiens) (UniProt P20594). Put plainly: Natriuretic polypeptide receptor (hNpr2) antagonism - Pilot subtype selectivity assay (AID 1347050; calls by dose curve). In a few lines:
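Pilot selectivity screen against hNpr2: HEK293 cGMP-sensor cells are treated with LOPAC1280 compounds, then with hNppC peptide at 1 nM final. The cGMP-driven luminescence change over 20 min at room temperature is the read-out.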

Experiment [20] in a line: qHTS of pediatric cancer cell lines to identify multiple opportunities for drug repurposing: Primary screen for NB1643 cells (AID 1347099). Also: nearly all actives have a fitted effect of over 50% in size. In a few lines:
as §2

“And” between values parts separate entries of the source, which are not always exact repeats. Identical values can stand only once. Records with an inconclusive call do not appear. The source made the active and inactive calls. Unless noted, calls follow the shape of the dose curve; as a rule, active = well fitted curve in the direction sought with a large enough effect; inconclusive = small, poorly fitted or top-dose-only effect, or another doubt; inactive = no such curve, though single readings can be large; an effect the other way counts as inactive or inconclusive.

T1 sequence (P78324 whole entry, looked up): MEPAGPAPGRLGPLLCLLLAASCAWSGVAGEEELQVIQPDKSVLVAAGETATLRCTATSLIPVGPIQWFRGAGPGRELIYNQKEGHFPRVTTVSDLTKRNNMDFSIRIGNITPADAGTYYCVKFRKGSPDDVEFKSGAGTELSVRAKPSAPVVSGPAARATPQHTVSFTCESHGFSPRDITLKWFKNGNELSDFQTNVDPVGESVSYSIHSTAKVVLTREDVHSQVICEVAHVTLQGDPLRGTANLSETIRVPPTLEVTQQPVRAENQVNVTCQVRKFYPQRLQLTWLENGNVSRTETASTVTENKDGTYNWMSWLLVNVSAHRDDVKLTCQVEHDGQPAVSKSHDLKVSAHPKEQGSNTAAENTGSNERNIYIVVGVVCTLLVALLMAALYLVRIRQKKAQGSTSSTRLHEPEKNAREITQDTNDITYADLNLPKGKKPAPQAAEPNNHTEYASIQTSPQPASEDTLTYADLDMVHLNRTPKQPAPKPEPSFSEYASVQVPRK
T1 sequence (Q08722 whole entry, looked up): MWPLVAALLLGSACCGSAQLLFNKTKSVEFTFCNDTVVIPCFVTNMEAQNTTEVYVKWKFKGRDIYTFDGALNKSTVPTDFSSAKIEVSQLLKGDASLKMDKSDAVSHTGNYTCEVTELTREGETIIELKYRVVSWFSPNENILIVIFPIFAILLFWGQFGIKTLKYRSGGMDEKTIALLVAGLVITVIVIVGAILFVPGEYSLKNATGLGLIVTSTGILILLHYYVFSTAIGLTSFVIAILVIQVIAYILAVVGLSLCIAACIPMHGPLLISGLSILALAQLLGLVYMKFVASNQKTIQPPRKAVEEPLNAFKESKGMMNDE
Sequence of Parathyroid hormone/parathyroid hormone-related peptide receptor (Homo sapiens) (Q03431 whole entry, looked up): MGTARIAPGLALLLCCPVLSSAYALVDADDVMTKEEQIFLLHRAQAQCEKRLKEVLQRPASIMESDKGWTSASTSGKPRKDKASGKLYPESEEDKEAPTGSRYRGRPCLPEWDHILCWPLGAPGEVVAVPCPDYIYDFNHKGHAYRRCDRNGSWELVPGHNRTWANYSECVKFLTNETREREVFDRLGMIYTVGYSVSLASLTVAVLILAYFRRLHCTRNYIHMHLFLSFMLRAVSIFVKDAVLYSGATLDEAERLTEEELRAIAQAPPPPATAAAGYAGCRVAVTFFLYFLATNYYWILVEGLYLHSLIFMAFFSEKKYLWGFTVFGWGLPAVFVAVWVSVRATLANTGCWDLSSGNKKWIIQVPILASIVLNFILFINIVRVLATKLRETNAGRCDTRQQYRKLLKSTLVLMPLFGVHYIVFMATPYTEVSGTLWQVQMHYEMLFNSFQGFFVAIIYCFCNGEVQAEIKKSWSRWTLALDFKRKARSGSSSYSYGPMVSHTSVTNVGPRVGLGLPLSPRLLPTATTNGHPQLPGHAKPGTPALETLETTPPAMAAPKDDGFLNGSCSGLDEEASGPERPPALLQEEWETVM
Sequence of Atrial natriuretic peptide receptor 2 (Homo sapiens) (P20594 whole entry, looked up): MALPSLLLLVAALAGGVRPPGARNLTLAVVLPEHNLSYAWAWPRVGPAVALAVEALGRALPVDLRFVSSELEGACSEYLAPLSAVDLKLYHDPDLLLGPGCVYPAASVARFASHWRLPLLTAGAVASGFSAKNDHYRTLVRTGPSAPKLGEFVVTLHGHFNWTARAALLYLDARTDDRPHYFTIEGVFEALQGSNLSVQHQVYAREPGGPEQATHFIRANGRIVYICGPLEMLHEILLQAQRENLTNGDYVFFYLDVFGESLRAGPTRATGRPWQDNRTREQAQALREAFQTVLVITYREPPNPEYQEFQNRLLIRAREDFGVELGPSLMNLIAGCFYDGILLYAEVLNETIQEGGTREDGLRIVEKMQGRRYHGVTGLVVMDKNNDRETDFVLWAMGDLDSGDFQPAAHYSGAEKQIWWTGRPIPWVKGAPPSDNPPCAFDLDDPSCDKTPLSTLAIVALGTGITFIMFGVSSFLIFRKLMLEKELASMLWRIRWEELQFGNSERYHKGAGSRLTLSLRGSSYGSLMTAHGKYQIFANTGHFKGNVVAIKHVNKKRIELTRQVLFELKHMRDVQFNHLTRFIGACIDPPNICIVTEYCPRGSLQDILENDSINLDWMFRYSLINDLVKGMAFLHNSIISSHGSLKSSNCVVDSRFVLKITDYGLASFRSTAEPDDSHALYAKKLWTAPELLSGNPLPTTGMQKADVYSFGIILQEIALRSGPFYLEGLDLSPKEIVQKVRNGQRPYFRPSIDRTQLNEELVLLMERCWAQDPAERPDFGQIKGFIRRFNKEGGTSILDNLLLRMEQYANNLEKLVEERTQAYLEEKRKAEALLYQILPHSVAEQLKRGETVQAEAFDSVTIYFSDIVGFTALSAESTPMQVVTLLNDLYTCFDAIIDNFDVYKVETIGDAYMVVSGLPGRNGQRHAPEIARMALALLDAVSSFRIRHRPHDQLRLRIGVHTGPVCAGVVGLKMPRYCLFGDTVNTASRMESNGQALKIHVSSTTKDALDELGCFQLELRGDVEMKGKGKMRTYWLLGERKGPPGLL
Sequence of Atrial natriuretic peptide receptor 1 (Homo sapiens) (P16066 whole entry, looked up): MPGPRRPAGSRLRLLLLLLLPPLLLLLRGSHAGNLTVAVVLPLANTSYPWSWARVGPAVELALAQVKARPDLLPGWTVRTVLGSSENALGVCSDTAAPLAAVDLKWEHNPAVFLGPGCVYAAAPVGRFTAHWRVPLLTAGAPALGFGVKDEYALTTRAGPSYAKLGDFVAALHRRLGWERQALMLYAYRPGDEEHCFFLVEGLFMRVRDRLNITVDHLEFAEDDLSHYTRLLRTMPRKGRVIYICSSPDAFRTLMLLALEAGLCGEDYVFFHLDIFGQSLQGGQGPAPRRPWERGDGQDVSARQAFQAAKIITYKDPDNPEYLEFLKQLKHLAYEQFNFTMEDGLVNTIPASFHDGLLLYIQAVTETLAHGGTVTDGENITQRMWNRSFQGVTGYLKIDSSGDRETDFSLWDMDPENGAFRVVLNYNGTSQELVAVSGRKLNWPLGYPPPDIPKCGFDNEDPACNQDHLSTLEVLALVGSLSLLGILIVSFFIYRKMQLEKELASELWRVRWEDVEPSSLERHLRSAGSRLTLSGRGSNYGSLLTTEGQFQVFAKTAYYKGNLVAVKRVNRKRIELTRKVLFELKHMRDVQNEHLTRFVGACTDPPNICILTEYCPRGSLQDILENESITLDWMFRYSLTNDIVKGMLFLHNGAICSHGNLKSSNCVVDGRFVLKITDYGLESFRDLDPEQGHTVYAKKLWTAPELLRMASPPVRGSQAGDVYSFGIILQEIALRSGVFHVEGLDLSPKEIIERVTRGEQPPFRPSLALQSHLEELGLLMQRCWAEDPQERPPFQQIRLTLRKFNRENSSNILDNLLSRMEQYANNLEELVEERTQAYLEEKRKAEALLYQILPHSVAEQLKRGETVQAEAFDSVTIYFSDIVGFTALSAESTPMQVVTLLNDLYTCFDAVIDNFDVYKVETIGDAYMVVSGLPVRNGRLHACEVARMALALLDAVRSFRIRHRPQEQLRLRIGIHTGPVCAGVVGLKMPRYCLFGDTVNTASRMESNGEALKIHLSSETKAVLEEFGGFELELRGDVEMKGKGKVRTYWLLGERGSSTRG

In the case of `CS(=O)(=O)CCNCc1ccc(-c2ccc3ncnc(Nc4ccc(OCc5cccc(F)c5)c(Cl)c4)c3c2)o1`, the Potency result in [1] and in experiment [2] was “inactive” each time. Also, the Potency in experiment [3] was 0.235 µM (active); in experiment [4] it was 10.5 µM (active); in experiment [5] it was 74.3 nM (active) and 21.1 µM (active); in experiment [6], 93.5 nM (active) and 11.9 µM (active); in experiment [7], 24.3 µM (active) and 27.6 µM (active); in experiment [8], 3.72 µM (active). In addition, the Potency in experiment [9] was 18.7 µM (active); in experiment [10], 29.6 µM (active); in experiment [11] it was 9.7 µM (active); in experiment [12], 16.6 µM (active).

Regarding `Cn1ccc2cc3c(cc21)CCN3C(=O)Nc1cccnc1`, the Potency entry in [1], in experiment [15], in experiment [16], in experiment [2], in experiment [3] and in experiment [4] was “inactive” throughout. The Potency entry in [6], in experiment [7], in [8], in [9], in experiment [10] and in [12] was “inactive” in each case. Also, the Potency result in [17] is “inactive”. The outcome in experiment [13] and in experiment [14] was inactive. In addition, the Potency in experiment [5] was 11.8 µM (active).

Regarding `CC(C(=O)O)c1cccc(C(=O)c2ccccc2)c1` (stereo not given), the Potency entry in experiment [18], in [19], in [1], in experiment [16], in experiment [2] and in experiment [4] was “inactive” each time. In addition, the Potency entry in experiment [7], in [8], in experiment [9], in experiment [10], in experiment [11] and in experiment [12] was “inactive” in each case. In addition, the Potency result in experiment [17] was “inactive”.

On to `Cc1cn([C@H]2C[C@H](N=[N+]=[N-])[C@@H](CO)O2)c(=O)[nH]c1=O`, for which the Potency entry in experiment [18], in experiment [19], in experiment [1], in experiment [16], in experiment [4] and in experiment [7] was “inactive” in each case. The Potency entry in experiment [8], in experiment [9], in experiment [10], in experiment [12] and in [17] was “inactive” in each case.

Take `CN(C)C(=N)N=C(N)N`: the Potency result in experiment [1], in experiment [2], in experiment [4], in experiment [5], in [6] and in [7] was “inactive” throughout. Besides, the Potency result in experiment [8], in experiment [9], in experiment [10], in [11], in experiment [20] and in experiment [12] was “inactive” each time. For the same compound, in experiment [17], the Potency result is “inactive”.
